Calls of active or inactive are those of the source. How the source made its calls: active means hit-call score of the fitted dose curve at least 0.9, where 1 is the maximum; inactive means score below 0.9.
What was measured:
[1] = target: Bile acid receptor (Homo sapiens) (UniProt Q96RI1); assay: ATG_IR1_CIS: Attagene CIS-FACTORIAL HepG2 Assay for human Nuclear Receptor Subfamily 1 Group H Member 4 (NR1H4), IR1 submotif (AID 2282946); conditions: IR1 reporter transcription, actives raise or lower the signal
How it was run: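 Transient MRTU transfection, HepG2; 24 h dosing; RNA → RT-PCR → 6-FAM primer extension → HpaI digest → capillary electrophoresis fluorescence. Gain/loss of signal fitted relative to DMSO.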

[2] = ATG_GRE_CIS: Attagene CIS-FACTORIAL HepG2 Assay for human Glucocorticoid Response Elements (GRE) (AID 2282947); conditions: HepG2 GRE cis-reporter, Attagene multiplex mRNA; actives raise or lower the signal
How it was run: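 HepG2 cells transiently transfected with multiple cis-promoter reporter units measure endogenous TF activity; 24 h compound exposure. Reporter mRNA quantified by RT-PCR, FAM labelling, HpaI digestion and capillary electrophoresis; bidirectional fit vs DMSO baseline.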

[3] = ATG_ISRE_CIS: Attagene CIS-FACTORIAL HepG2 Assay for human Interferon Regulatory Factor 1 (IRF1) binding to an Interferon-Stimulated Response Element (ISRE) (AID 2282948); conditions: HepG2 ISRE cis-reporter (Attagene), mRNA transcription readout; actives raise or lower the signal
How it was run: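 Transfected HepG2 (multiple reporter transcription units, cis elements) dosed 24 h. RNA → oligo(dT) RT → PCR → 6-FAM primer extension → HpaI → CE. DMSO = negative control/baseline.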

[4] = ATG_M_32_CIS: Attagene CIS-FACTORIAL HepG2 Assay for M32 Transcription Factor (Internal Marker) (AID 2282949); conditions: HepG2 Attagene cis-factorial M32 reporter, mRNA; actives raise or lower the signal;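 further: background control marker of the multiplexed CIS panel rather than a real target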
How it was run: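 Following 24 h chemical exposure of HepG2 cells transiently expressing cis-promoter reporter constructs, reporter transcript levels were determined by RT-PCR with fluorescent labelling and capillary electrophoresis, then fitted bidirectionally against DMSO.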

[5] = ATG_M_06_CIS: Attagene CIS-FACTORIAL HepG2 Assay for M06 Transcription Factor (Internal Marker) (AID 2282950); conditions: HepG2 Attagene CIS-FACTORIAL M06 internal marker reporter; actives raise or lower the signal
How it was run: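 Cells (HepG2, transiently carrying cis-driven reporter units) receive chemical for 24 h before RNA isolation. Reporter cDNA is PCR-amplified, FAM-labelled by primer extension, HpaI-digested and sized on a capillary analyser.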

[6] = target: Hypoxia-inducible factor 1-alpha (Homo sapiens) (UniProt Q16665); assay: ATG_HIF1a_CIS: Attagene CIS-FACTORIAL HepG2 Assay for human Hypoxia Inducible Factor 1 (HIF1A) (AID 2282951); conditions: HepG2 Attagene cis-factorial HIF1a reporter transcription; actives raise or lower the signal
How it was run: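 Dosed 24 h, transfected HepG2 cells yielded total RNA whose reporter transcripts were RT-PCR-amplified and sized by capillary electrophoresis using fluorescent labelling; DMSO defined baseline, with gain and loss of signal both fitted.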

[7] = target: Hepatocyte nuclear factor 6 (Homo sapiens) (UniProt Q9UBC0); assay: ATG_HNF6_CIS: Attagene CIS-FACTORIAL HepG2 Assay for human Hepatocyte Nuclear Factor 6 (HNF6) (AID 2282952); conditions: HepG2 Attagene cis-factorial HNF6 reporter transcription; actives raise or lower the signal
How it was run: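 HepG2 cells transiently transfected with cis-element-driven multiplexed reporter units measuring endogenous transcription factor activity. After 24 h exposure, reporter mRNA quantified by RT-PCR, FAM-labelled fragments and capillary electrophoresis; bidirectional fitting versus DMSO.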

[8] = target: Heat shock factor protein 1 (Homo sapiens) (UniProt Q00613); assay: ATG_HSE_CIS: Attagene CIS-FACTORIAL HepG2 Assay for human Heat Shock Transcription Factor 1 (HSE) (AID 2282953); conditions: HepG2 HSE cis-reporter, Attagene RNA transcription; actives raise or lower the signal
How it was run: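 Liver-derived HepG2 cells carry transiently introduced multiple reporter units governed by cis promoters. Reporter RNA measured 24 h post-dose through reverse transcription, PCR amplification, fluorescent labelling and capillary electrophoresis, normalised to DMSO.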

[9] = ATG_MRE_CIS: Attagene CIS-FACTORIAL HepG2 Assay for human Metal Responsive Element (MRE) (AID 2282954); conditions: HepG2 MRE cis-reporter transcription, Attagene multiplex; actives raise or lower the signal
How it was run: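 HepG2 cells transiently transfected with multiple cis-element reporter units measure endogenous MTF1-driven transcription. After 24 h compound exposure, reporter mRNA is quantified by RT-PCR with 6-FAM labelling, HpaI digestion and capillary electrophoresis; bidirectional fits versus DMSO.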

[10] = ATG_PBREM_CIS: Attagene CIS-FACTORIAL HepG2 Assay for human Phenobarbital-responsive Enhancer Module (PBREM) (AID 2282955); conditions: HepG2 PBREM cis-reporter, Attagene multiplexed transcription; actives raise or lower the signal
How it was run: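 Transfected liver-derived HepG2 cells exposed 24 h; PBREM reporter transcript quantified via RT-PCR and capillary electrophoresis, with activity in either direction referenced to DMSO.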

[11] = target: Paired box protein Pax-6 (Homo sapiens) (UniProt P26367); assay: ATG_Pax6_CIS: Attagene CIS-FACTORIAL HepG2 Assay for human Paired Box 6 (PAX6) (AID 2282956); conditions: HepG2 CIS-FACTORIAL PAX6 reporter transcription, RNA readout; actives raise or lower the signal
How it was run: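 Transient MRTU transfection of HepG2 → compound exposure 24 h → TriZol RNA, oligo(dT) RT → PCR, 6-FAM primer extension, HpaI cut → capillary electrophoresis; activity fitted both directions against DMSO.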

[12] = ATG_PXRE_CIS: Attagene CIS-FACTORIAL HepG2 Assay for human Pregnane X Receptor Element (PXRE) (AID 2282957); conditions: HepG2 Attagene CIS-FACTORIAL PXRE reporter, mRNA; actives raise or lower the signal
How it was run: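 HepG2 cells transiently transfected with cis-element-driven multiplexed reporter units; after 24 h chemical exposure, reporter mRNA measured by RT-PCR, 6-FAM labelling, HpaI digestion and capillary electrophoresis. Bidirectional fitting relative to DMSO.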

[13] = ATG_PPRE_CIS: Attagene CIS-FACTORIAL HepG2 Assay for human Peroxisome Proliferator-activated Response Element (PPRE) (AID 2282958); conditions: HepG2 PPRE cis-element reporter, Attagene transcription factor profiling; actives raise or lower the signal
How it was run: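 Measured endpoint: PPRE-controlled reporter mRNA, detected by RT-PCR and capillary electrophoresis fluorescence, from transiently transfected HepG2 cells 24 h after dosing. Curves fitted in both directions using DMSO baseline.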

[14] = ATG_Sox_CIS: Attagene CIS-FACTORIAL HepG2 Assay for human SRY-box transcription factor (SOX) (AID 2282960); conditions: HepG2 Attagene cis-factorial SOX reporter, mRNA; actives raise or lower the signal
How it was run: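 Gain- or loss-of-signal endpoint, fitted bidirectionally with DMSO as negative control. Based on reporter mRNA from transfected HepG2 cells harvested 24 h post-treatment and quantified via RT-PCR and capillary electrophoresis.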

[15] = target: Transcription factor Sp1 (Homo sapiens) (UniProt P08047); assay: ATG_Sp1_CIS: Attagene CIS-FACTORIAL HepG2 Assay for human Specificity Protein 1 (Sp1) (AID 2282961); conditions: HepG2 Sp1 cis-reporter transcription, actives raise or lower the signal
How it was run: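 Endpoint reflects endogenous Sp1 transcriptional activity, not an exogenous fusion protein: HepG2 cells with transfected cis-regulated reporters, 24 h dosing, RT-PCR/capillary electrophoresis mRNA read-out, DMSO-normalised bidirectional fit.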

[16] = ATG_SREBP_CIS: Attagene CIS-FACTORIAL HepG2 Assay for human Sterol Regulatory Element Binding (SREBP) (AID 2282962); conditions: HepG2 Attagene cis-factorial SREBP reporter, mRNA; actives raise or lower the signal
How it was run: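 Transfected HepG2 (cis-regulated reporter library, endogenous TFs) → compound 24 h → total RNA → oligo(dT) RT → reporter-specific PCR → FAM primer extension, HpaI cut → CE fluorescence. Fit bidirectional vs DMSO.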

[17] = target: Signal transducer and activator of transcription 3 (Homo sapiens) (UniProt P40763); assay: ATG_STAT3_CIS: Attagene CIS-FACTORIAL HepG2 Assay for human Signal Transducer and Activator of Transcription 3 (STAT3) (AID 2282963); conditions: HepG2, Attagene cis-factorial STAT3 reporter transcription; actives raise or lower the signal
How it was run: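 HepG2 cells transiently transfected with cis-element-driven multiple reporter transcription units; after 24 h chemical exposure, reporter mRNA measured by RT-PCR, 6-FAM primer-extension labelling, HpaI digestion and capillary electrophoresis. Bidirectional fitting versus DMSO baseline.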

[18] = ATG_TA_CIS: Attagene CIS-FACTORIAL HepG2 Assay for human TA Basal Promoter (AID 2282964); conditions: HepG2 Attagene CIS-factorial TA basal promoter reporter; actives raise or lower the signal
How it was run: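 Background internal-marker endpoint from a 52-component HepG2 cis-reporter panel. Cells treated 24 h; reporter transcripts quantified via RT-PCR and CE fluorescence against DMSO baseline.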

[19] = ATG_TCF_b_cat_CIS: Attagene CIS-FACTORIAL HepG2 Assay for human T-Cell-Factor with beta-catenin (TCF/b-cat) (AID 2282965); conditions: HepG2 TCF/beta-catenin cis-reporter transcription, actives raise or lower the signal
How it was run: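 HepG2 cells transiently transfected with multiple cis-promoter-regulated reporter transcription units, so endogenous transcription factor activity is measured. Reporter mRNA read 24 hours after dosing by RT-PCR, fluorescent labelling and capillary electrophoresis; bidirectional fitting against DMSO.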

[20] = ATG_RORE_CIS: Attagene CIS-FACTORIAL HepG2 Assay for human RAR-related Orphan Receptor Element (RORE) (AID 2282959); conditions: HepG2 Attagene cis-factorial RORE reporter, mRNA; actives raise or lower the signal
How it was run: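 Transiently transfected HepG2 reporter cells were treated 24 h. Reporter transcripts were detected by RT-PCR and capillary electrophoresis, with bidirectional fitting against DMSO.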

Measured: AC50

Sequence of Heat shock factor protein 1 (Homo sapiens) (Q00613 whole entry, looked up): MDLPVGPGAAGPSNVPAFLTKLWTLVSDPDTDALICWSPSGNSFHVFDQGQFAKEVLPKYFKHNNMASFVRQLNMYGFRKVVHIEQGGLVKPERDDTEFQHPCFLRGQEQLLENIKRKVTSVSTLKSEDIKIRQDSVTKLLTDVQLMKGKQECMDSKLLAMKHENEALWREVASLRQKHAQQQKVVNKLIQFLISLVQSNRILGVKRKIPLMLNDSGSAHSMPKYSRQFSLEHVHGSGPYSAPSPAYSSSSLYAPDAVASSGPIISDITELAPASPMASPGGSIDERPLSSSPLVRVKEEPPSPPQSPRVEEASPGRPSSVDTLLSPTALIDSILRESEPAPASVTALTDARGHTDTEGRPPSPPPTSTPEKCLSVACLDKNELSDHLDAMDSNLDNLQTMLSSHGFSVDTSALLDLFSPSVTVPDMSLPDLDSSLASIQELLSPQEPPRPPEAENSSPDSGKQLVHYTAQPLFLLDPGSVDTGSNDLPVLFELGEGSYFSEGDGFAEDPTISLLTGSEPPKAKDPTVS
Sequence of Hepatocyte nuclear factor 6 (Homo sapiens) (Q9UBC0 whole entry, looked up, the tested form may be a part): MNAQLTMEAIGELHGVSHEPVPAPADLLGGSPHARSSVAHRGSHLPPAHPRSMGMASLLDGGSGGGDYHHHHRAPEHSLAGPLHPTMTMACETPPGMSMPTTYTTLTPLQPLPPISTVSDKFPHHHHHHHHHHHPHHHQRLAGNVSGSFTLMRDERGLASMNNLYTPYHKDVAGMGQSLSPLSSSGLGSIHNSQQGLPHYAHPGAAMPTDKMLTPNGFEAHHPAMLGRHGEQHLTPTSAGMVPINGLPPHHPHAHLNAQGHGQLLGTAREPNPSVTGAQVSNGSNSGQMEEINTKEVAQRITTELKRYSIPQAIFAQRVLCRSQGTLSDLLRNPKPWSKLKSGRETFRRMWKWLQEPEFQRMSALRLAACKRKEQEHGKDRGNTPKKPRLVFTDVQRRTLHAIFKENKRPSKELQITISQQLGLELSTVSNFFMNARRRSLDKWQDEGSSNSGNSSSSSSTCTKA
Sequence of Bile acid receptor (Homo sapiens) (Q96RI1 whole entry, looked up): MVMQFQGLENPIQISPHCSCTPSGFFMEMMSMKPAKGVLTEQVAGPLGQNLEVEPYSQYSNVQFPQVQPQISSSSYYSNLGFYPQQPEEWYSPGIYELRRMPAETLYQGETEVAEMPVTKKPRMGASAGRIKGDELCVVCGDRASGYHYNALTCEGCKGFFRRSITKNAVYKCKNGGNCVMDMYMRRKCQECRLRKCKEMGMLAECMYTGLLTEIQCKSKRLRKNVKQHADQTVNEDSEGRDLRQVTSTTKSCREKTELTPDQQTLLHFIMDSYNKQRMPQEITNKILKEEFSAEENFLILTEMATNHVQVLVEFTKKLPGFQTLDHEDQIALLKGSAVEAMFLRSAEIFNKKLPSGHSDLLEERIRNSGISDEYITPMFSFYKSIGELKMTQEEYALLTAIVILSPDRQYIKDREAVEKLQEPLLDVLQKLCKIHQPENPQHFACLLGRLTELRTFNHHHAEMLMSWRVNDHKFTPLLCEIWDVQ
Sequence of Transcription factor Sp1 (Homo sapiens) (P08047 whole entry, looked up, the tested form may be a part): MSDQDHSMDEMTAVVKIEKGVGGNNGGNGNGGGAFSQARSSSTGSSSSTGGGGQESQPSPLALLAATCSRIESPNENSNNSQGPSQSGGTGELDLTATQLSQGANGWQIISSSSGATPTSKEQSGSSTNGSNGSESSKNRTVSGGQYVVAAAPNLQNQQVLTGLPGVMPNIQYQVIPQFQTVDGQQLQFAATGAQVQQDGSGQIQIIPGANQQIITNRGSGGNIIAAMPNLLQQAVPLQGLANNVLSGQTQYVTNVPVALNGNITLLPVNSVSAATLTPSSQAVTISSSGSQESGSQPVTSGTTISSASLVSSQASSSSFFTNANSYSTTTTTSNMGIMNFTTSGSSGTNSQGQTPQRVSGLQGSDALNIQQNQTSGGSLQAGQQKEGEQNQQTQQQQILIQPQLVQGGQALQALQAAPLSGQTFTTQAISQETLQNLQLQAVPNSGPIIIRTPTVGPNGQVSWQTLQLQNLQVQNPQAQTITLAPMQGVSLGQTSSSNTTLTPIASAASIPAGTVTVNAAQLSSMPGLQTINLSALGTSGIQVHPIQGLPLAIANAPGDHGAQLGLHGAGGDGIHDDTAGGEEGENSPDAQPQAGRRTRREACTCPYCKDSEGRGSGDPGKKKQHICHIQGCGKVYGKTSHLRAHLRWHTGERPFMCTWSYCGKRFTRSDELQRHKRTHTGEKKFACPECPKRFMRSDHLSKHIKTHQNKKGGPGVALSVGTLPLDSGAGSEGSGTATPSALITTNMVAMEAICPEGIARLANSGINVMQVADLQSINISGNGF
Sequence of Signal transducer and activator of transcription 3 (Homo sapiens) (P40763 whole entry, looked up): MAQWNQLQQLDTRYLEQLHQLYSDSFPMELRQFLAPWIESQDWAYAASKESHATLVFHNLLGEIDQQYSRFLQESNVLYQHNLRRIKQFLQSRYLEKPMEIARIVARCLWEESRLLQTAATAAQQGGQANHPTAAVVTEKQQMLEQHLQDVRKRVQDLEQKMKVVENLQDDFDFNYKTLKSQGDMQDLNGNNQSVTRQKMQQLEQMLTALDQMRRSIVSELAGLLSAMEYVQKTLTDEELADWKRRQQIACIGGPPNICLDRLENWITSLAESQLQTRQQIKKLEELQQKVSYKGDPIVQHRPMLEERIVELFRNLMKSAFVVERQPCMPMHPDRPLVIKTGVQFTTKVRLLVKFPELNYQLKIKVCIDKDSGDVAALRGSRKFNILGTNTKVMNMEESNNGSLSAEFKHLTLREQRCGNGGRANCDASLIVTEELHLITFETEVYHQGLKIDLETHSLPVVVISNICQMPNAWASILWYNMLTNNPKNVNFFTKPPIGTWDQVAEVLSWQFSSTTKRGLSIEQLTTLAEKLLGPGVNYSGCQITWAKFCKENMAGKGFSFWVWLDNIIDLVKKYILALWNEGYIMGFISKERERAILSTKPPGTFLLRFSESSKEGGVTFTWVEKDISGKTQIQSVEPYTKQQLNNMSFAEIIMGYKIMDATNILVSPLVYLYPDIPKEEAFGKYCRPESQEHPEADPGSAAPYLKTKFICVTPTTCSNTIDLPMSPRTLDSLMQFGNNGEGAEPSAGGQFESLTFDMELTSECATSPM
Sequence of Hypoxia-inducible factor 1-alpha (Homo sapiens) (Q16665 whole entry, looked up): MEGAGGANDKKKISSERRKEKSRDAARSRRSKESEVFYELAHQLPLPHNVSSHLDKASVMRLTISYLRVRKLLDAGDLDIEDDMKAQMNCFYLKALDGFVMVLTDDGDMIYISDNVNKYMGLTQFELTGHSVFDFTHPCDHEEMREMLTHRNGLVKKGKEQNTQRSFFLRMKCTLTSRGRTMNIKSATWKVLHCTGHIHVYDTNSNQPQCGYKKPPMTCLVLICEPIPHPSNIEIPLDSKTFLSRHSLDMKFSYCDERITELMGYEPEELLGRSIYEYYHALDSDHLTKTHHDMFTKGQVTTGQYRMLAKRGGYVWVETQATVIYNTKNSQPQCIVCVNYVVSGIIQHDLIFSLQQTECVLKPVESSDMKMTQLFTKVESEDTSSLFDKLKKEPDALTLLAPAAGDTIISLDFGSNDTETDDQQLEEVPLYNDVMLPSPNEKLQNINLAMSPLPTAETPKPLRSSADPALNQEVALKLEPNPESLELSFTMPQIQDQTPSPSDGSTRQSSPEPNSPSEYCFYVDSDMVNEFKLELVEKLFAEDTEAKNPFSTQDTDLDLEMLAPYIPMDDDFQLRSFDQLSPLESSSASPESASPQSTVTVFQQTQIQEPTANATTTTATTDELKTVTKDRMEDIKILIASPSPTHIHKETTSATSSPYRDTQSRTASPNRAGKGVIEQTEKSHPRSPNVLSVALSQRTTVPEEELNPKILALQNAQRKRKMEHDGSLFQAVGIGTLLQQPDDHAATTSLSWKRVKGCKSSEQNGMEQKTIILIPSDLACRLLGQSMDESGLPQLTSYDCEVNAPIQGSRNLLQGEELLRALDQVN
Sequence of Paired box protein Pax-6 (Homo sapiens) (P26367 whole entry, looked up): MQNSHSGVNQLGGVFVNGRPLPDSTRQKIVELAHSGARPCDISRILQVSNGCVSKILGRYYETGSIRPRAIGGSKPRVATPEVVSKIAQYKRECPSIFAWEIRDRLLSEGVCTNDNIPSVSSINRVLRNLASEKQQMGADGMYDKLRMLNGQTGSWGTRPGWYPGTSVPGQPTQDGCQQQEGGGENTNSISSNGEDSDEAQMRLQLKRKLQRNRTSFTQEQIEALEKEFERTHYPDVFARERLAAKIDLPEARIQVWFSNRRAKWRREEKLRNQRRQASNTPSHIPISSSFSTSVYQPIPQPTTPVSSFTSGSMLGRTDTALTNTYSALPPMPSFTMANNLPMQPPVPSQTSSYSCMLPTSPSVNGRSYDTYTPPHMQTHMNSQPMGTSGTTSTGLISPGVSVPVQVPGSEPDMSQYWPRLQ

CC(C)C(=O)C(C)C
active: [8] 68.7 µM | [11] 42.4 µM | [14] 19.5 µM | [19] 61.5 µM
not listed: [20]
inactive: all other assays above

CO[Si](CCC1CCC2OC2C1)(OC)OC (centres undefined)
inactive: all assays above

CC(C)c1ccc2c(C(C)C)cc(C(C)C)c(S(=O)(=O)O)c2c1
active: [9] 21.1 µM | [12] 1.56 µM | [16] 22.4 µM
not listed: [10]
inactive: all other assays above

CC1=NN(c2cc(S(=O)(=O)O)ccc2Cl)C(=O)C1N=Nc1ccccc1 (centres undefined)
not listed: [8] | [18]
inactive: all other assays above

O=C1C=CC(=O)O1
not listed: [9] | [10]
inactive: all other assays above

NC(=O)C1CO1 (centres undefined)
not listed: [8] | [10]
inactive: all other assays above

CC(=O)OC1C2(C)CCC(C2)C1(C)C (centres undefined)
not listed: [10] | [12] | [20]
inactive: all other assays above

— PubChem BioAssay (EPA / NIEHS)
